Experimental data: publication PMC4336329 (PLoS ONE, 2015)
Hit rate of the full screen: of about 310,000 compounds, about 14,000 (4.5%) showed an effect of 50% or more. Effects have a minus sign here. The list comes from a sample in which strong results are over-represented; it also holds similar structures and randomly drawn compounds.

These compounds were tested against human ether-à-go-go-related gene (hERG) potassium channel (human, UniProt Q12809) (assay: primary screen, population patch clamp on CHO cells stably expressing hERG; higher = less effect of the substance).
Chain of human ether-à-go-go-related gene (hERG) potassium channel (Q12809 whole entry, looked up): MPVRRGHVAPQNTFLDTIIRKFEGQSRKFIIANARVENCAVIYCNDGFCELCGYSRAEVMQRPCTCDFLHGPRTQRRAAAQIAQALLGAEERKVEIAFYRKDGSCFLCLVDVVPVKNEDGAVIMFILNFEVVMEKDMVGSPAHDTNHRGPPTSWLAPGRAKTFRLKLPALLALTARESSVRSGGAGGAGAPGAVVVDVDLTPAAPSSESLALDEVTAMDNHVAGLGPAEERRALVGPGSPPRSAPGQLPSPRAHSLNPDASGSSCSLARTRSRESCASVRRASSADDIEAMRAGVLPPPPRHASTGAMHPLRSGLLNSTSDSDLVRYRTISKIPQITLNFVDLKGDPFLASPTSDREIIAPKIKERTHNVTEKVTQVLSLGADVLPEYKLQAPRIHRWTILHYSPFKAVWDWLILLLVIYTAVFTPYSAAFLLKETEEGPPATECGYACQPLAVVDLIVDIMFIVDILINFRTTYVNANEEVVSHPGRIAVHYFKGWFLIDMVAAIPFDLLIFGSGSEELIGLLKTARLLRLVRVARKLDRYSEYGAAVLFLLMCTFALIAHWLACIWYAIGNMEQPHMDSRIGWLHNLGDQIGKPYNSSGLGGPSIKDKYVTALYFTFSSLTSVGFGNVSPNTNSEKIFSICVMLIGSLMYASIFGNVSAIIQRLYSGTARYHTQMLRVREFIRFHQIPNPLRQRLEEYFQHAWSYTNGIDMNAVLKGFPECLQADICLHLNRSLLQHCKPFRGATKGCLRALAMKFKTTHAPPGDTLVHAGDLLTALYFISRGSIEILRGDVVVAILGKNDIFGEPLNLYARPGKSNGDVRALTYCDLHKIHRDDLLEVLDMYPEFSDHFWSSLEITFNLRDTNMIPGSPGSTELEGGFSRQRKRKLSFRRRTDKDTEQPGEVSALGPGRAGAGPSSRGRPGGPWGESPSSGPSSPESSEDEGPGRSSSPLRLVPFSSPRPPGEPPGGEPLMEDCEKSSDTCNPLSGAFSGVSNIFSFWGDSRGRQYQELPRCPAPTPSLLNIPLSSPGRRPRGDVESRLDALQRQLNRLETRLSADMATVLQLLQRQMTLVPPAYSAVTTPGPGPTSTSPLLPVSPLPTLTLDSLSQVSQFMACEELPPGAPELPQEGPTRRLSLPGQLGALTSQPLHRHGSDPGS
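Note: peak tail current of the secondary pulse compared with the same well before compound.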

SMILES	hERG current change (%, negative = inhibition) at 10uM
CCN(CC)CCOC(=O)c1cccc(Br)c1.Cl	-40.6%
O=C(NCc1ccccn1)c1c(Cl)cccc1Cl	2.78%
CC(C)OCCCNC(=O)c1cc(Sc2ccc(F)cc2)nc2ccccc12	-5.77%
O=C(N/N=C\c1cccc(F)c1)c1ccc(Cn2cc(Br)c([N+](=O)[O-])n2)o1	-33.9%
CC12CC3CC(C)(C1)CC(NCc1ccncc1)(C3)C2.Cl	-58.7%
[Br-].c1ccc(-c2cn(-c3ccccc3)c3[n+]2CCS3)cc1	-5.74%
O=C(COC(=O)[C@@H]1CCCN1S(=O)(=O)c1ccccc1F)Nc1ccc(OC(F)F)cc1	-61.7%
CCN(CC(=O)Nc1c(F)cccc1F)C(=O)C1CCCN(C(=O)c2ccc(Cl)cc2)C1 (stereo not shown)	-31.5%
O=C(N/N=C/c1ccc(OC(=O)c2cccs2)cc1)c1ccc(F)cc1	10%
Cc1[nH]c2ccccc2c(=O)c1CN1CCCCCC1	-7.41%
CCOC(=O)N1CCC(N2CCCC(C(=O)c3ccc4cc(OC)ccc4c3)C2)CC1 (stereo not shown)	-74.3%
CN1CCc2[nH]c3ccc(C(=O)NN)cc3c2C1	5.22%
CC(C)(C)c1ccc(S(=O)(=O)N2CCC(c3nc4ccc(Cl)cc4[nH]3)CC2)cc1	-3.97%
Cn1ncc2c(Nc3cccc(C(=O)O)c3)ncnc21	6.66%
CC(=O)N1c2ccc(S(=O)(=O)N3CCCC(C(=O)NCc4ccc(Cl)cc4)C3)cc2CC1C (stereo not shown)	-2.85%
CCN(CC)CCNCC(=O)Nc1ccc(Cl)cc1C(=O)c1ccccc1.O=C(O)C(=O)O	-75.2%
Cc1ccc(NC(=O)CCC(=O)N2CCOCC2)nc1	13%
COC(=O)c1ccccc1NC(=O)Nc1ccc(Cl)cn1	-3.82%
Cc1ccc2c(c1)[C@@H]1CN(C)CC[C@@H]1N2C(=O)Nc1cccc(C(F)(F)F)c1	-38.5%
Fc1cccc(Cc2noc(CN3CCCCC3CCc3ccccn3)n2)c1 (stereo not shown)	0.789%
CC1CCN(C(=O)CN2C(=O)c3cccc4cccc(c34)C2=O)CC1	2.37%
COc1ccc(CNC(=S)Nc2ccc3nc(N4CCOCC4)cc(C)c3c2)cc1	-24%
O=S(=O)(Cc1noc(-c2ccc(Cl)cc2)n1)Cc1ccco1	-4.77%
CN=C1c2cc3c(Br)c(OC)ccc3n2CCN1C.Cl	-66.9%
Cc1cc(C)c(S(=O)(=O)Nc2cccc(C(=O)O)c2)cc1S(=O)(=O)Nc1cccc(C(=O)O)c1	18.2%

SMILES	hERG current change (%, negative = inhibition) at 10uM
N#Cc1nc(Cc2cccc3ccccc23)oc1NCCCN1CCOCC1	-26.3%
COc1ccc(N(CC(=O)N2c3ccccc3CC2C)S(=O)(=O)c2c(C)nn(C)c2C)cc1 (stereo not shown)	-25.9%
Cc1ccc(S(=O)(=O)N2CCCCC2)cc1NC(=O)c1ccc2c(=O)n3c(nc2c1)CCCCC3	-64.1%
O=C(COC(=O)c1ccc[nH]c1=O)NC1CCCCCC1	46.2%
CCc1ccc2c(c1)cc(C)c1nnc(SCC(=O)Nc3cc(OC)c(OC)cc3C(=O)O)n12	5.98%
CCN(CC)S(=O)(=O)c1cccc(-c2nnc(SCC(=O)NC)n2N)c1	8.5%
O=C(NCCCN1CCCC1=O)c1cc(-c2ccc3c(c2)OCO3)nc2ccccc12	-4.06%
Cc1ccc(NC(=O)c2ccco2)c(NC(=O)c2ccccc2C)c1	17.9%
COc1ccc(CCNC(=O)C2CC3Cn4c(nc5cc6ccccc6cc54)C3N2C)cc1 (stereo not shown)	-43.7%
O=C(C1=C[C@H](C2CC2)C[C@H](OCCCCO)O1)N1CCN(Cc2ccc3c(c2)OCO3)CC1	-26.3%
CN1C[C@@H]2C[C@@H](C3=Cc4cc(Cl)ccc4OC3)N3CCC[C@@]23C1=O	-32.7%
Cc1ccccc1Nc1cc(C(=O)NCc2ccco2)c2ccccc2n1	20.3%
O=C1N(Cc2cccc(Cl)c2)C[C@@H]2C[C@@H](c3cccc4cccnc34)N3CCC[C@@]123	-78%
N#Cc1ccc(CN2CCN(C(=O)c3cc(C4CC4)nn3-c3ccccc3)CC2)cc1	-57.2%
CCCCOc1ccc(S(=O)(=O)n2c(C)nc3ccccc32)cc1	0.0246%
COc1ccc([N+](=O)[O-])cc1NC1CCN(C(=O)c2cccs2)CC1	-85.7%
O=C(COc1ccccc1)Nc1ccccc1N1CCCCC1	2.27%
Cc1oc(-c2ccccc2)nc1CC(=O)O	8.97%
Cc1ccccc1CN1CCC(CNC(=O)Nc2ccc(F)cc2F)CC1	-31.4%
CCN1CCCC1CNC(=O)Cn1cc2c(n1)CCC(C)C2 (stereo not shown)	5.4%
Br.CN(CC(O)C[NH+]1CCOCC1)S(=O)(=O)[O-] (stereo not shown)	17%
N#Cc1ccc(N2CCN(C(=O)c3cccc(F)c3)CC2)c(F)c1	-66.8%
Cn1c(SCC(=O)Nc2nc3c(s2)CCCC3)nnc1-c1ccccc1	-16.4%
C=CCn1c(COc2ccccc2OC)nc2ccccc21	-0.267%
